Experimental data taken from the supplement of paper PMC3334620.
Whole data set: some 33,000 sequences, median “E-score (-0.5 to 0.5)” near -0.053, cut for the highest 2% near 0.37. The list comes from a sample in which the highest values are over-represented; it also holds similar and randomly drawn sequences.

target: Hap1 (UniProt P0CE41); assay: PBM E-score (8-mer binding enrichment) (E-score (-0.5 to 0.5)); higher = stronger / more preferred TF binding; conditions: protein concentration: 200 nM; construct: GST-DNA-binding domain
UniProt P0CE41, sequence (P0CE41 whole entry, the tested form may be a part): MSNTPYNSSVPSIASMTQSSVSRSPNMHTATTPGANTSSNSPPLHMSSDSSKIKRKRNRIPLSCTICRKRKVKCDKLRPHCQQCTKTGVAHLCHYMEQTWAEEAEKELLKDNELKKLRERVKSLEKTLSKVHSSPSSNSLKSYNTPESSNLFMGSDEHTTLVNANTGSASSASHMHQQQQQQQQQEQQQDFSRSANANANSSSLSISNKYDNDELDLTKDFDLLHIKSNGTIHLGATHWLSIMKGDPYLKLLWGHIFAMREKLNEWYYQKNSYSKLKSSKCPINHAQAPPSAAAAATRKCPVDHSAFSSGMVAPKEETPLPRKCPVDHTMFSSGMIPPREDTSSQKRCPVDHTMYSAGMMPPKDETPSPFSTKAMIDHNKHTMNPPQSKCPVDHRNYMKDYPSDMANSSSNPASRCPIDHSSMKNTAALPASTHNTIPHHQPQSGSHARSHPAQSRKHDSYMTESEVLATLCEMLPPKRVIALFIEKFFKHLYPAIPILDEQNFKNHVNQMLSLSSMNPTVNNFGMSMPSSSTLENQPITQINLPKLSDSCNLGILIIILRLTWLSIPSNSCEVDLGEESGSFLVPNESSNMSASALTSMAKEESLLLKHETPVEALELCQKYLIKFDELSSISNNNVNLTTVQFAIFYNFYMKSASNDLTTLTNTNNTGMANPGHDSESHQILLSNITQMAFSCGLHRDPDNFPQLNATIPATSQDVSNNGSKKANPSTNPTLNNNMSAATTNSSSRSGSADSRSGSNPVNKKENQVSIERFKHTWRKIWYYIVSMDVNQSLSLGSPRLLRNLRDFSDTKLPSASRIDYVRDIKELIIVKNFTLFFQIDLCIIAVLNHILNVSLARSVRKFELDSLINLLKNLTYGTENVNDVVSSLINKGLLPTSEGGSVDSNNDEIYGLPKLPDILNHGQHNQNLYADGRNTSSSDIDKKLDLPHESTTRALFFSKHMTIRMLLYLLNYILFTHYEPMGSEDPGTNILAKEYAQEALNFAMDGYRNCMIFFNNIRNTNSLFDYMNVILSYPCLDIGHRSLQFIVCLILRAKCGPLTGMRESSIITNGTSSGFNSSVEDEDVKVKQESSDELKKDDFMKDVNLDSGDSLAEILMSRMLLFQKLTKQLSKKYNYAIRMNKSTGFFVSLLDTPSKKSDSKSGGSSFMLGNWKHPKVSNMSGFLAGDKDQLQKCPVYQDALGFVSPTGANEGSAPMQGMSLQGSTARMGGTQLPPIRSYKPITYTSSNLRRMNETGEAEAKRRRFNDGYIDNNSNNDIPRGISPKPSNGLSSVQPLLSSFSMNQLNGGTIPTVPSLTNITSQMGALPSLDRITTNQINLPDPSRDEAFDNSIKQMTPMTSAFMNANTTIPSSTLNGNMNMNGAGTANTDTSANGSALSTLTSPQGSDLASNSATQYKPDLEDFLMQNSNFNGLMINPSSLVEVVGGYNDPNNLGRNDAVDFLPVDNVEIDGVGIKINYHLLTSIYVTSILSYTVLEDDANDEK
Procedure: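 Universal 'all 10-mer' protein binding microarrays (Agilent AMADID 015681) probed with GST-tagged S. cerevisiae TFs (full-length or DBD) made by in vitro transcription/translation (PURExpress), about 100-200 nM. Bound TF was detected with fluorescent anti-GST. Each ungapped 8-mer (which stands for itself and its reverse complement) is scored by the PBM enrichment score (E-score), a modified Wilcoxon-Mann-Whitney statistic from -0.5 to +0.5, computed with the Universal PBM Analysis Suite. Scale: above 0.35 generally sequence-specific binding.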

Compared with GGGGGTAC, CTAACAGA is lower in “PBM E-score” value: 0.215 for the first, -0.101 for the second.

Compared with CTAGCAGA, ATCCTCAC is higher in “PBM E-score” value: -0.242 for the first, -0.103 for the second.

Going from AGCAGGAT to TCTCCCAA, the “PBM E-score” value falls from -0.0378 to -0.0542.

Compared with GCTTTCCA, CTTCGAGA is lower in “PBM E-score” value: -0.11 for the first, -0.234 for the second.

Compared with GTGCGAGA, CTCCGACC is higher in “PBM E-score” value: -0.179 for the first, 0.359 for the second.

Compared with CCCCGAGC, CTCCGAGA is higher in “PBM E-score” value: 0.351 for the first, 0.376 for the second.

Compared with CTGCGAGA, GTCCGAGA is higher in “PBM E-score” value: -0.215 for the first, 0.437 for the second.

First: ATCCGAGA
Second: CTCCGAGC
The “PBM E-score” value of the first is lower: 0.346 for the first, 0.386 for the second.

Compared with CCAATCTC, AGCCCTAC is lower in “PBM E-score” value: 0.00791 for the first, -0.129 for the second.

Compared with CATGGTGA, CCGGAAGC is higher in “PBM E-score” value: -0.0558 for the first, 0.336 for the second.

First: GTCATCAC
Second: AGGAGTAG
The “PBM E-score” value of the first is lower: -0.249 for the first, -0.195 for the second.

Compared with CCAAGGAA, AAGTCCGA is higher in “PBM E-score” value: -0.0481 for the first, 0.467 for the second.

Going from CAGTCCGA to AAGTCCAA, the “PBM E-score” value falls from 0.366 to -0.00743.

First: AAGTCCTA
Second: GAGTCCGA
The “PBM E-score” value of the first is lower: 0.0348 for the first, 0.35 for the second.

Compared with TAGTCCGA, AACCCTCA is lower in “PBM E-score” value: 0.42 for the first, -0.135 for the second.

First: TGGTTAAA
Second: AATCGCCT
The “PBM E-score” value of the first is lower: -0.0634 for the first, 0.0771 for the second.

Going from TAGCTTGA to AGGCGTAT, the “PBM E-score” value falls from -0.226 to -0.311.

Compared with ATGCCTAA, GGTTCCAA is higher in “PBM E-score” value: -0.21 for the first, 0.14 for the second.

Going from AGCCCCGA to AGCCCGGA, the “PBM E-score” value rises from 0.333 to 0.39.

First: AGCCCGGC
Second: AACCCGGA
The “PBM E-score” value of the first is lower: 0.272 for the first, 0.371 for the second.

Compared with AGCCCCGG, AGCCCGGG is lower in “PBM E-score” value: 0.373 for the first, 0.36 for the second.

First: AACCCGGT
Second: AACCCGGC
The “PBM E-score” value of the first is higher: 0.365 for the first, 0.333 for the second.

Going from CTCCCGGC to CTCCCGGA, the “PBM E-score” value rises from 0.33 to 0.376.

First: GTCCCGGA
Second: AGCCCCCG
The “PBM E-score” value of the first is higher: 0.343 for the first, 0.185 for the second.

Compared with AGTGCTAA, CGTTTGTA is lower in “PBM E-score” value: 0.0956 for the first, -0.122 for the second.

Compared with GACCACTC, TCTCCAGA is lower in “PBM E-score” value: 0.0772 for the first, -0.0567 for the second.

First: TAGTAGCA
Second: ATGCGCGA
The “PBM E-score” value of the first is lower: -0.123 for the first, 0.188 for the second.

Going from ACTAAAGG to AGGCGCAC, the “PBM E-score” value rises from -0.181 to -0.0853.

Compared with AGTCCATC, TGCAGACA is lower in “PBM E-score” value: -0.027 for the first, -0.233 for the second.

Going from GGCCCGGA to GCCCCGTA, the “PBM E-score” value falls from 0.409 to 0.0466.

First: GCCCCGGC
Second: GGCCCGAA
The “PBM E-score” value of the first is lower: 0.25 for the first, 0.384 for the second.

Compared with CGCCCGAA, GCCCCGGA is higher in “PBM E-score” value: 0.294 for the first, 0.391 for the second.

Going from ACCCCGGA to ACCCCGGG, the “PBM E-score” value falls from 0.37 to 0.357.

Going from GGCCCGCA to GGCCCGTA, the “PBM E-score” value rises from 0.157 to 0.281.

First: AGCCCGAA
Second: CCCCCGGA
The “PBM E-score” value of the first is lower: 0.3 for the first, 0.305 for the second.

First: CCTGGTGC
Second: GAAAATCC
The “PBM E-score” value of the first is lower: -0.0907 for the first, 0.167 for the second.

Compared with GAAGGTCC, AGCTCCAA is lower in “PBM E-score” value: 0.0808 for the first, -0.276 for the second.

Compared with GAGACGCC, GGATACAC is higher in “PBM E-score” value: 0.0301 for the first, 0.132 for the second.

Compared with CACCATCC, ATTTAATC is higher in “PBM E-score” value: 0.0474 for the first, 0.153 for the second.

First: ACAATGAA
Second: AGATACAC
The “PBM E-score” value of the first is lower: -0.165 for the first, -0.0669 for the second.

Compared with ACTGGTAG, GCAAGCCA is higher in “PBM E-score” value: -0.206 for the first, -0.171 for the second.

First: CAGTCGAA
Second: CACCCGGA
The “PBM E-score” value of the first is lower: -0.204 for the first, 0.364 for the second.

Compared with TCCCCGAA, TACCCGGA is higher in “PBM E-score” value: 0.335 for the first, 0.38 for the second.

First: TCCCCGCA
Second: TCCCCGGA
The “PBM E-score” value of the first is lower: 0.303 for the first, 0.377 for the second.

Going from CGCCCGGC to GACCCGGA, the “PBM E-score” value rises from 0.335 to 0.353.

Compared with CGCCCGGA, CGCCCGTA is lower in “PBM E-score” value: 0.4 for the first, 0.142 for the second.

First: GAACGCAA
Second: ACTTCTAG
The “PBM E-score” value of the first is higher: -0.0397 for the first, -0.146 for the second.

First: GAACATGA
Second: AAGTCCAG
The “PBM E-score” value of the first is lower: -0.0648 for the first, -0.056 for the second.

Going from ATTGCTCG to TGCTCAAA, the “PBM E-score” value falls from 0.137 to -0.145.

Going from CGATAAGA to TACGCCTA, the “PBM E-score” value falls from 0.291 to -0.258.

First: CGGATATC
Second: AGGATATC
The “PBM E-score” value of the first is higher: 0.39 for the first, 0.155 for the second.

Compared with CGGATAAC, CTGATATC is lower in “PBM E-score” value: 0.359 for the first, 0.26 for the second.

First: CGGATAAA
Second: CGGATCTC
The “PBM E-score” value of the first is higher: 0.381 for the first, 0.279 for the second.

Compared with AATATATC, GATATATC is higher in “PBM E-score” value: 0.26 for the first, 0.373 for the second.

Going from TGGATAAA to GATATATA, the “PBM E-score” value rises from -0.0137 to 0.198.

First: CGGATCTA
Second: GGGATCTA
The “PBM E-score” value of the first is higher: 0.404 for the first, 0.134 for the second.

Compared with CATTAGCA, CTAAGAGC is higher in “PBM E-score” value: -0.142 for the first, -0.0334 for the second.

Going from AGGGTGAT to CAGAACAA, the “PBM E-score” value rises from -0.15 to -0.101.

Compared with CGGATGTA, CGGATATA is higher in “PBM E-score” value: 0.427 for the first, 0.482 for the second.

First: TGGATACA
Second: GGGATGTA
The “PBM E-score” value of the first is lower: -0.288 for the first, 0.124 for the second.

First: AGGATATA
Second: CGGATGTC
The “PBM E-score” value of the first is lower: 0.0407 for the first, 0.35 for the second.

First: GGGATATA
Second: CGGATACC
The “PBM E-score” value of the first is lower: 0.21 for the first, 0.218 for the second.

First: CGGATACA
Second: ATAGCCTA
The “PBM E-score” value of the first is higher: 0.385 for the first, -0.189 for the second.

Going from CCGAATAC to ATGTGACG, the “PBM E-score” value falls from 0.365 to -0.166.

First: GACGGGCC
Second: ACTAGGTC
The “PBM E-score” value of the first is higher: 0.142 for the first, -0.0578 for the second.

First: GTCGACAC
Second: TCGATAAA
The “PBM E-score” value of the first is lower: -0.156 for the first, 0.146 for the second.

Going from GCGATAAC to ACGATAAG, the “PBM E-score” value falls from 0.322 to 0.245.

First: CCGATAAA
Second: GCGATAAA
The “PBM E-score” value of the first is higher: 0.461 for the first, 0.258 for the second.

First: CGGATAAG
Second: ACGATAAC
The “PBM E-score” value of the first is higher: 0.31 for the first, 0.0651 for the second.

First: CCGATAAC
Second: CCGATAAG
The “PBM E-score” value of the first is higher: 0.447 for the first, 0.431 for the second.

First: CAAGATAA
Second: AAGCCTAA
The “PBM E-score” value of the first is higher: -0.0149 for the first, -0.0872 for the second.

First: ATGCCAGG
Second: ACTCTTGG
The “PBM E-score” value of the first is higher: -0.127 for the first, -0.22 for the second.

Compared with ACGCTCGG, ACGCTCGC is lower in “PBM E-score” value: 0.375 for the first, -0.123 for the second.

Compared with ACGCTCGA, TATCCAGA is higher in “PBM E-score” value: -0.125 for the first, -0.0797 for the second.

Going from AGACTGAG to CGCAGCAA, the “PBM E-score” value rises from -0.208 to -0.197.

Going from CGCGAGGA to CGGCTTTA, the “PBM E-score” value rises from 0.0251 to 0.464.

First: GGGCTTTA
Second: CGGCTATA
The “PBM E-score” value of the first is lower: 0.132 for the first, 0.383 for the second.

First: TGGCTTAA
Second: CGGCTTTC
The “PBM E-score” value of the first is lower: -0.0483 for the first, 0.259 for the second.

Compared with CGGCTTAA, AGGCTATA is lower in “PBM E-score” value: 0.391 for the first, -0.157 for the second.

Compared with CGGCTTAG, GGGCTATA is lower in “PBM E-score” value: 0.229 for the first, -0.0464 for the second.

Going from GCTCTACA to GTCCTAGA, the “PBM E-score” value falls from -0.124 to -0.246.

First: TCTTTTCA
Second: TGGAAACA
The “PBM E-score” value of the first is lower: -0.162 for the first, -0.0875 for the second.

Compared with CTGCTCCA, CAGGACGC is lower in “PBM E-score” value: -0.239 for the first, -0.246 for the second.

Compared with AAGGATGG, CGGTGATA is higher in “PBM E-score” value: -0.188 for the first, 0.428 for the second.

First: GGGTGATA
Second: CGGTGATC
The “PBM E-score” value of the first is lower: 0.167 for the first, 0.26 for the second.

Compared with CGGTGTTC, CGGTGTTA is higher in “PBM E-score” value: 0.235 for the first, 0.465 for the second.

GGGTGTTA was tested, and the “PBM E-score” value was 0.0847.
